From PubChem BioAssay AID1508600 (Functional Genomics Laboratory (NCATS/FGL), 2020) come the findings set out here.

About 3,700 (7%) of roughly 53,000 sequences were called active. This excerpt belongs to a sample that is enriched for actives. Values without a mark were called inactive.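 The calls were made as follows: active = gene knockdowns whose robust z-score for IL-1 alpha signal is at least 2 or at most -2, so actives lie on both sides; inactive = the rest.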

The nature of the assay: Components of the Cytosolic LPS Sensing Pathway: Gene Identification via Genome-wide siRNA Screen.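 Also: robust z of the log signal after scaling to non-targeting control siRNA wells of the plate.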 The settings on record: RAW264.7 macrophages, IL-1a HTRF, actives lie on both sides, screened at 100 nM (by protocol), cells primed 5 h with Pam3CSK4 first. Summed up: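 Read-out: IL-1a HTRF on supernatant, divided by plate negative-control median ×100, log-transformed and converted to robust z-score. Cells were RAW264.7 given 100 nM siRNA, Pam3CSK4-primed 5 hours, then LipidA-transfected 24 hour.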
(In general: TR-FRET usually uses a lanthanide donor and a delayed reading to cut background.)
Take CGAGACUCUAUCUUUGUCCTT against St3gal3: the z-score is -0.785.
For GGGCUAAAGUUGAUAAUAATT against Psmc3, the z-score is -2.02 (active).
In the case of “GCUCAAAUAACUCCACCACTT against Pola1”, the z-score was -1.73.
On to GGAAGAAAAGGGAUAUCAGTT against Xirp1, for which the z-score was 0.253.
Turning to GGAUGUGCUGACCUUACAGTT against Gaa, the z-score was 2.35 (active).
In the case of GGAAGAAGGAAGGUUCAGATT against Strm, the z-score was -0.581.
For the sequence GGCUGGUCAAAAUUUGGAATT against Cdca2, the z-score is -0.9.
With GGAGAUUCGGACAAAGUGATT against Rhcg, the z-score was -1.31.
Turning to GGAAGAAUAAAGUGCUUUGTT against Chga, the z-score was 2.27 (active).
For GGAUUUUGAUCUAAUGAGATT against Zfp354c, the z-score was 0.366.
For the sequence GGCAGAUCUUCUUUGGAAATT against Ugt2b38, the z-score is 0.757.
The figure for GGUGGGAUGAUCAUAAGUUTT against Ppnr is -0.0428.
The figure for CCCAGUUGCUAUGCUUGACTT against Defb37 is 1.68; for GCCACAUCCUAUGUGAUGATT against Olfr1349 it is -0.647; for GCAUACCGGAUAAACUGAATT against Apoc1 it is -0.916.
For GCCUUCCUCCGUUAAUCCATT against Kank2, the z-score was 0.844.
Take CGGGCUGAUUCAACUGGUGTT against Kif1b: the z-score was 3.64 (active).
In the case of “CCACUUCAGUAUUUGGCUUTT against Tas2r137”, the z-score was -0.404.
In the case of CCUUAUGUCCCUAAGGCUATT against Mbd3, the z-score is -0.109.
In the case of GCUUUGUGAUGGAUUACUATT against Ccl4, the z-score was 1.85.
GCUAAAUUUCCCAUAGGAATT against Pmch: the z-score is 0.822.
On to CCAAAUUCAUUCUAGCUCGTT against Klf6, for which the z-score is -0.597.
For the sequence GGACACUUCCAAACUGACCTT against Tiparp, the z-score is -1.43.
In the case of CGGCAACUCAACAAGCUUATT against Cbfa2t3 it was 2.38 (active).
For GCUAAUAACUUUUCAGUGATT against Olfr381, the z-score is 0.549.
GGAUGUAACUAGUAACUUUTT against Kcnn3: the z-score was 0.108.
Take GGUGGACUUAUAUGGUUUUTT against St3gal1: the z-score is 0.408.
Consider GGCUGUGCUCAGGAUCAAATT against Olfr683, for which the z-score was 2.37 (active).
In the case of GGGCACCUAUUCAGAUACCTT against Map2 it was 0.685.
The figure for GCACUUUAAUCUGGCUACCTT against Dnmt3b is -0.78; for GGCCUACGACAAAUCCAAATT against Csrp2 it is 1.14; for GGAUGGACCUUCAGAAAAGTT against Srrm4 it is -1.63.
Take GGAAAGCAGACAUCGACCUTT against Rps18: the z-score is -0.848.
For the sequence GCAGGAUGUGACAGAUACATT against Pdcd2, the z-score is 0.185.
With CGUGUCAUACAGGUGUGGUTT against Lhx8, the z-score was 2.11 (active).
Turning to GCUCCUAAAAAGGCUCUUUTT against H2ac18, the z-score is -0.463.
On to GGAAGUAAUCAAUUUGGUGTT against Epm2aip1, for which the z-score is 1.36.
As to CUUGGUGGAUGAAAGAUUCTT against Tdpoz2, the z-score was -0.776.
CCCUACUCCUCAGAACUUATT against Tbc1d10a: the z-score was -0.499.
As to GGGCUUAUUCUGUUAAUAGTT against Mttp, the z-score is -0.215.
In the case of GCAUGUAGCCUGGCCUUCUTT against Zfp458 it was -0.591; in that of GGAGUUUACUGAGUUUUAGTT against Prkaca, 4.49 (active); in that of GGGCAGGUUGUCUUUCUACTT against Plpp1, 0.997.
In the case of GGAUCGUAGAACACCCUUCTT against Robo2, the z-score is -0.00164.
As for CCGUGAAAAAAUUAAACAGTT against Slk, the z-score was 0.338.
Turning to CCACAAGCUAAUACAUGCUTT against Ubac1, the z-score is -1.37.
The figure for GGACAAAGUCACAGAGUCCTT against Slc26a5 is -2.08 (active).
In the case of GGAGAUUCAGAUCAAAGAGTT against Scyl1 it was -0.182.
As for GCCUGUGGUAGGAUACUAUTT against Denr, the z-score is -0.964.
In the case of GGCCAUGAAUCUUGUUGGGTT against Scg5, the z-score is -0.684.
As for GCCCUCACAGCCAGAAUUGTT against Pram1, the z-score is -2.15 (active).
The figure for GCCAGAAAUACCUGUCGGATT against Cdc37 is -0.229; for GGCGAAGUGGUUAAAAGUGTT against Ifnar1 it is -0.141; for GCAGAUCAGAAGAAAUUUGTT against Jmy it is 1.22.
As for CCCUGGCCAAACAUAGUGGTT against Efcab12, the z-score is 0.278.
On to GGAAUGUUUGGUGCUAUGATT against Flvcr2, for which the z-score is 3.4 (active).
The figure for GGACUUCUAGAGAACUUGUTT against 2900092C05Rik is -1.7; for GGUAGGACUAACAAUAAAATT against Gpr4 it is -0.0158; for GGUGGCACUCUUUCAGAUCTT against Dennd1a it is 2.08 (active).
Turning to GGAUUCCUGUACAUAUAUUTT against Ube4b, the z-score was -0.501.
Consider CCGAAGUUCACCCUAAAGGTT against Lmna, for which the z-score was -0.485.
On to GCUUAUGUUUCUGCCACUCTT against Olfr1136, for which the z-score is 0.124.
Take CCAAUGAUUUCCUGCUAAATT against Lst1: the z-score was 3.21 (active).
In the case of GGCUCCAAGCACUAAAUAATT against B130024G19Rik, the z-score is 0.168.
In the case of GGCGAGUUCCAGAUUCUUCTT against Car3 it was 1.69.
In the case of “GCAACAAUAAAUCGUACAGTT against Nupr1”, the z-score is 0.246.
Regarding GGGCAGAAAAUCAUUUGUUTT against Anxa11, the z-score is 0.0839.
In the case of GGUUGAUCUAAUGAUUGUGTT against Ccdc34, the z-score is 2.5 (active).
Regarding CCAUCCCAUAUGUUCCGGUTT against Ptms, the z-score is 0.94.
Consider “GGAAGAAACUGAGAAACUGTT against Fam205c”, for which the z-score was 0.48.
Regarding GGGCAUUAAGACAAAGAGUTT against Fam3c, the z-score was 0.769.
Take GGAUAAAGUCACCUUCAUCTT against Itgam: the z-score was 1.86.
As to CCUCGUGUUACUUUUACCCTT against Olfr13, the z-score is -1.51.
In the case of GGUGAAAGACCACAAAUUCTT against Prkca, the z-score is -0.824.
As for GGGAGAAGUGCUGUGGAUUTT against Fras1, the z-score was 0.401.
As for GUCUACCAGAUCCUUCCCUTT against H2-Q8, the z-score was -2.25 (active).
For the sequence GGAAAAUUCAGUUUAAUCCTT against Glt8d1, the z-score is 0.438.
Turning to GCGCAUUGUGUUCUGGUCUTT against Zswim4, the z-score is -1.55.
For the sequence GGUAAAAACUUUCCUUUAGTT against Prph2, the z-score is 1.48.
The figure for CCAAGAUUGACAUCAUCCGTT against Pkn1 is -0.595; for GGAAACAACAACAAAUACATT against C1ql3 it is 1.52.
In the case of GGAGAUAACACCGUUACUUTT against Olfr769, the z-score was 0.766.
The figure for GGCAACUUGGGAGUUUCACTT against Kcnab1 is 1.41; for GGAUGACCAUGAAAGCUGUTT against Vps13b it is 1.87; for GGAUCUAUGGGUAUCCUGCTT against Adam1a it is -1.8.
In the case of CCAUUCCAUGUCGAUGUCUTT against Prm2 it was -2.08 (active); in that of GGUGACACAGUACAAGAAGTT against Rpl36a, 0.318.
For the sequence “GGAGAAGAAAGAAAAGCUUTT against Nusap1”, the z-score is -1.74.
In the case of GCUCGAACAUCUCUUGGUCTT against Capn9, the z-score is 0.186.
The figure for CUUGUCAAGUGAUGAAAUGTT against Xlr is -0.546; for GGUGUCAGAGGUAUUUUCATT against Bik it is -0.0455; for GGAACUCACACAGAACCAATT against Bloc1s6 it is 6.84 (active).
On to GGAGAAUCAGGGUAGCACATT against Txnl4a, for which the z-score is -0.52.
Take GGCCGUUUCACUACCAUUCTT against Ier2: the z-score is 0.259.
Take GGUUUUGAGUGAGAAAUGGTT against Plekhb2: the z-score is -0.414.
Turning to GGGAAACUCAAACUGAUUGTT against 9930104L06Rik, the z-score was 0.0417.
The figure for GGAACGUAAACUAAGCCCGTT against Foxb1 is 0.458; for GCAGGUUUGAUAUAAAAUCTT against Uba2 it is 0.162; for GGAGAUGAACCAUUAUGUCTT against Mycbp it is -2.03 (active).
With GCCAGCAUAAAUAUACUUUTT against Apol10a, the z-score was -0.0597.
Turning to GGGUCAAGUUUACAGAUGATT against Luc7l, the z-score is 0.0159.
GGAUUCAAACUGGUUUUCATT against Ptcd3: the z-score is 1.8.
For UACUCGUAUUCUUAAUUGCTT against Acsl1, the z-score is -0.272.
Consider GCGUAGGUUACGUUCAAGGTT against Ermard, for which the z-score is 2.74 (active).
As for GGAAGUUAAUGGGUAAAGUTT against Olfr365, the z-score was -1.67.
GCAACGUGUCUUUUCAAACTT against P2ry10b: the z-score was -0.223.
The figure for GGUGGAAAGAGAGAGCUACTT against Slc12a7 is 0.458.
